# Laboratory results published in paper PMC11006913.
# Positions count from the first letter of the chain named.
# Legend:
# Test in all cases: PBM; 200 nM protein, PBS
# Details in all cases: dsDNA, one strand shown
# VENTX [1] = target: T1, VENTX (Homo sapiens, UniProt O95231 78-163, R121Q)
# T1 sequence: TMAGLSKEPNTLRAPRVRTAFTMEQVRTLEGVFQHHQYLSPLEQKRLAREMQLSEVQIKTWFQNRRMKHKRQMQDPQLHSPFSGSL
# VENTX [2] = target: T2, VENTX (Homo sapiens, UniProt O95231 78-163)
# T2 sequence: T1 sequence with Q44R
# PRRX1 [3] = target: PRRX1 (Homo sapiens, UniProt P54821 80-166, F113S)
# Chain of PRRX1 (Homo sapiens, UniProt P54821 80-166, F113S) (P54821 80-166 F113S): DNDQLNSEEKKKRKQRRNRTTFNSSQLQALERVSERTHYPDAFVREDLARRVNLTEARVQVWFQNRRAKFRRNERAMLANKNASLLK
# VENTX [4] = target: T3, VENTX (Homo sapiens, UniProt O95231 78-163, Y115F)
# T3 sequence: T1 sequence with Y38F, Q44R
# PRRX1 [5] = target: PRRX1 (Homo sapiens, UniProt P54821 80-166)
# Chain of PRRX1 (Homo sapiens, UniProt P54821 80-166) (P54821 80-166): as the sequence (P54821 80-166 F113S) above, with S34F counted along it
# HOXC10 [6] = target: HOXC10 (Homo sapiens, UniProt Q9NYD6 254-340)
# Chain of HOXC10 (Homo sapiens, UniProt Q9NYD6 254-340) (Q9NYD6 254-340): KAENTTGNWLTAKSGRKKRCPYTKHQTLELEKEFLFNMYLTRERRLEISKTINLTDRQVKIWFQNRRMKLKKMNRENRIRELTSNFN
# HOXA2 [7] = target: HOXA2 (Homo sapiens, UniProt O43364 129-215, R185T)
# Chain of HOXA2 (Homo sapiens, UniProt O43364 129-215, R185T) (O43364 129-215 R185T): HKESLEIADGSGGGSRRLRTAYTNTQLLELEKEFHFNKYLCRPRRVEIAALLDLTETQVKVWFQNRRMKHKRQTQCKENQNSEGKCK
# HOXA2 [8] = target: HOXA2 (Homo sapiens, UniProt O43364 129-215, R185K)
# Chain of HOXA2 (Homo sapiens, UniProt O43364 129-215, R185K) (O43364 129-215 R185K): as the sequence (O43364 129-215 R185T) above, with T57K counted along it
# HOXC10 [9] = target: HOXC10 (Homo sapiens, UniProt Q9NYD6 254-340, K271E)
# Chain of HOXC10 (Homo sapiens, UniProt Q9NYD6 254-340, K271E) (Q9NYD6 254-340 K271E): as the sequence (Q9NYD6 254-340) above, with K18E counted along it
# HOXA2 [10] = target: HOXA2 (Homo sapiens, UniProt O43364 129-215, Y150S)
# Chain of HOXA2 (Homo sapiens, UniProt O43364 129-215, Y150S) (O43364 129-215 Y150S): as the sequence (O43364 129-215 R185T) above, with Y22S, T57R counted along it
# HOXA2 [11] = target: HOXA2 (Homo sapiens, UniProt O43364 129-215)
# Chain of HOXA2 (Homo sapiens, UniProt O43364 129-215) (O43364 129-215): as the sequence (O43364 129-215 R185T) above, with T57R counted along it
# ALX1 [12] = target: ALX1 (Homo sapiens, UniProt Q15699 118-204, L144V)
# Chain of ALX1 (Homo sapiens, UniProt Q15699 118-204, L144V) (Q15699 118-204 L144V): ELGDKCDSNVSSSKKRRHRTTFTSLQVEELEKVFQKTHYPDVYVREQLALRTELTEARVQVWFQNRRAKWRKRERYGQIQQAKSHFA
# ALX3 [13] = target: ALX3 (Homo sapiens, UniProt O95076 139-225, N203Q)
# Chain of ALX3 (Homo sapiens, UniProt O95076 139-225, N203Q) (O95076 139-225 N203Q): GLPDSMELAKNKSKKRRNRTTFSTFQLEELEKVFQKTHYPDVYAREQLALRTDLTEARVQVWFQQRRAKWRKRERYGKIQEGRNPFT
# ALX1 [14] = target: ALX1 (Homo sapiens, UniProt Q15699 118-204, L144R)
# Chain of ALX1 (Homo sapiens, UniProt Q15699 118-204, L144R) (Q15699 118-204 L144R): as the sequence (Q15699 118-204 L144V) above, with V27R counted along it
# ALX3 [15] = target: ALX3 (Homo sapiens, UniProt O95076 139-225)
# Chain of ALX3 (Homo sapiens, UniProt O95076 139-225) (O95076 139-225): as the sequence (O95076 139-225 N203Q) above, with Q65N counted along it
# ALX3 [16] = target: ALX3 (Homo sapiens, UniProt O95076 139-225, L168Q)
# Chain of ALX3 (Homo sapiens, UniProt O95076 139-225, L168Q) (O95076 139-225 L168Q): as the sequence (O95076 139-225 N203Q) above, with L30Q, Q65N counted along it
# ALX3 [17] = target: ALX3 (Homo sapiens, UniProt O95076 139-225, L168V)
# Chain of ALX3 (Homo sapiens, UniProt O95076 139-225, L168V) (O95076 139-225 L168V): as the sequence (O95076 139-225 N203Q) above, with L30V, Q65N counted along it
# ALX1 [18] = target: ALX1 (Homo sapiens, UniProt Q15699 118-204)
# Chain of ALX1 (Homo sapiens, UniProt Q15699 118-204) (Q15699 118-204): as the sequence (Q15699 118-204 L144V) above, with V27L counted along it
# ALX3 [19] = target: ALX3 (Homo sapiens, UniProt O95076 139-225, N203S)
# Chain of ALX3 (Homo sapiens, UniProt O95076 139-225, N203S) (O95076 139-225 N203S): as the sequence (O95076 139-225 N203Q) above, with Q65S counted along it
# HOXA7 [20] = target: HOXA7 (Homo sapiens, UniProt P31268 116-202)
# Chain of HOXA7 (Homo sapiens, UniProt P31268 116-202) (P31268 116-202): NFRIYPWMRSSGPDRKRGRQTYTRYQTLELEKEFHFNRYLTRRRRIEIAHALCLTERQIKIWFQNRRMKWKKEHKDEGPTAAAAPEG
# MSX2 [21] = target: MSX2 (Homo sapiens, UniProt P35548 130-214, R199I)
# Chain of MSX2 (Homo sapiens, UniProt P35548 130-214, R199I) (P35548 130-214 R199I): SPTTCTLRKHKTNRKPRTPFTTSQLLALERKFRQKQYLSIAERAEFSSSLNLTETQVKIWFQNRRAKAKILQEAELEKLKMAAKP
# MSX2 [22] = target: MSX2 (Homo sapiens, UniProt P35548 130-214)
# Chain of MSX2 (Homo sapiens, UniProt P35548 130-214) (P35548 130-214): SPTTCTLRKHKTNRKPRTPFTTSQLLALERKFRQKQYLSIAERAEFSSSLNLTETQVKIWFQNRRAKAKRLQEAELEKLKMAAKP
# MSX2 [23] = target: MSX2 (Homo sapiens, UniProt P35548 130-214, F161Y)
# Chain of MSX2 (Homo sapiens, UniProt P35548 130-214, F161Y) (P35548 130-214 F161Y): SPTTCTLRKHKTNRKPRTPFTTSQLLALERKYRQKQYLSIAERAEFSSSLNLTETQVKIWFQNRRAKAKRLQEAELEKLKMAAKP
# HOXA7 [24] = target: HOXA7 (Homo sapiens, UniProt P31268 116-202, W177C)
# Chain of HOXA7 (Homo sapiens, UniProt P31268 116-202, W177C) (P31268 116-202 W177C): as the sequence (P31268 116-202) above, with W62C counted along it
# PITX2 = PITX2 (Homo sapiens, UniProt Q99697 72-157)
# NKX3-2 [25] = target: NKX3-2 (Homo sapiens, UniProt P78367 192-278, P234S)
# Chain of NKX3-2 (Homo sapiens, UniProt P78367 192-278, P234S) (P78367 192-278 P234S): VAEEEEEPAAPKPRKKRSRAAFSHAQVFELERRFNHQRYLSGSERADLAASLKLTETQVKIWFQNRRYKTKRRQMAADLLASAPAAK
# NKX3-2 [26] = target: NKX3-2 (Homo sapiens, UniProt P78367 192-278)
# Chain of NKX3-2 (Homo sapiens, UniProt P78367 192-278) (P78367 192-278): as the sequence (P78367 192-278 P234S) above, with S43P counted along it
sequence,measurement,setting,value
GCCAACCC,binding signal,VENTX [1],"8.11 upbm affinity estimate (log intensity, higher = more binding, comparable within an allelic series)"
same,binding signal,VENTX [2],"7.96 upbm affinity estimate (log intensity, higher = more binding, comparable within an allelic series)"
same,binding signal,PRRX1 [3],"9.36 upbm affinity estimate (log intensity, higher = more binding, comparable within an allelic series)"
same,binding signal,VENTX [4],"8.24 upbm affinity estimate (log intensity, higher = more binding, comparable within an allelic series)"
same,binding signal,PRRX1 [5],"9.21 upbm affinity estimate (log intensity, higher = more binding, comparable within an allelic series)"
GCCGGCAC,binding signal,VENTX [1],"7.98 upbm affinity estimate (log intensity, higher = more binding, comparable within an allelic series)"
same,binding signal,VENTX [2],"7.91 upbm affinity estimate (log intensity, higher = more binding, comparable within an allelic series)"
same,binding signal,VENTX [4],"7.98 upbm affinity estimate (log intensity, higher = more binding, comparable within an allelic series)"
CACTGGGG,binding signal,VENTX [1],"7.92 upbm affinity estimate (log intensity, higher = more binding, comparable within an allelic series)"
same,binding signal,VENTX [2],"7.73 upbm affinity estimate (log intensity, higher = more binding, comparable within an allelic series)"
same,binding signal,HOXC10 [6],"10 upbm affinity estimate (log intensity, higher = more binding, comparable within an allelic series)"
same,binding signal,VENTX [4],"7.93 upbm affinity estimate (log intensity, higher = more binding, comparable within an allelic series)"
same,binding signal,HOXA2 [7],"7.07 upbm affinity estimate (log intensity, higher = more binding, comparable within an allelic series)"
same,binding signal,HOXA2 [8],"10.1 upbm affinity estimate (log intensity, higher = more binding, comparable within an allelic series)"
same,binding signal,HOXC10 [9],"10 upbm affinity estimate (log intensity, higher = more binding, comparable within an allelic series)"
same,binding signal,HOXA2 [10],"10.4 upbm affinity estimate (log intensity, higher = more binding, comparable within an allelic series)"
same,binding signal,HOXA2 [11],"7.07 upbm affinity estimate (log intensity, higher = more binding, comparable within an allelic series)"
CTGGCGCA,binding signal,VENTX [1],"8.11 upbm affinity estimate (log intensity, higher = more binding, comparable within an allelic series)"
same,binding signal,VENTX [2],"8.09 upbm affinity estimate (log intensity, higher = more binding, comparable within an allelic series)"
same,binding signal,HOXC10 [6],"9.99 upbm affinity estimate (log intensity, higher = more binding, comparable within an allelic series)"
same,binding signal,VENTX [4],"8.2 upbm affinity estimate (log intensity, higher = more binding, comparable within an allelic series)"
same,binding signal,ALX1 [12],"6.29 upbm affinity estimate (log intensity, higher = more binding, comparable within an allelic series)"
same,binding signal,ALX3 [13],"7.76 upbm affinity estimate (log intensity, higher = more binding, comparable within an allelic series)"
same,binding signal,ALX1 [14],"6.21 upbm affinity estimate (log intensity, higher = more binding, comparable within an allelic series)"
same,binding signal,HOXC10 [9],"10 upbm affinity estimate (log intensity, higher = more binding, comparable within an allelic series)"
same,binding signal,ALX3 [15],"7.58 upbm affinity estimate (log intensity, higher = more binding, comparable within an allelic series)"
same,binding signal,ALX3 [16],"7.71 upbm affinity estimate (log intensity, higher = more binding, comparable within an allelic series)"
same,binding signal,ALX3 [17],"7.74 upbm affinity estimate (log intensity, higher = more binding, comparable within an allelic series)"
same,binding signal,ALX1 [18],"6.24 upbm affinity estimate (log intensity, higher = more binding, comparable within an allelic series)"
same,binding signal,ALX3 [19],"7.82 upbm affinity estimate (log intensity, higher = more binding, comparable within an allelic series)"
CGTCCAGC,binding signal,VENTX [1],"8.04 upbm affinity estimate (log intensity, higher = more binding, comparable within an allelic series)"
same,binding signal,VENTX [2],"7.65 upbm affinity estimate (log intensity, higher = more binding, comparable within an allelic series)"
same,binding signal,HOXA7 [20],"8.59 upbm affinity estimate (log intensity, higher = more binding, comparable within an allelic series)"
same,binding signal,VENTX [4],"7.81 upbm affinity estimate (log intensity, higher = more binding, comparable within an allelic series)"
same,binding signal,MSX2 [21],"9.63 upbm affinity estimate (log intensity, higher = more binding, comparable within an allelic series)"
same,binding signal,MSX2 [22],"9.6 upbm affinity estimate (log intensity, higher = more binding, comparable within an allelic series)"
same,binding signal,MSX2 [23],"9.74 upbm affinity estimate (log intensity, higher = more binding, comparable within an allelic series)"
same,binding signal,HOXA7 [24],"8.41 upbm affinity estimate (log intensity, higher = more binding, comparable within an allelic series)"
TACATATA,binding signal,VENTX [1],"9.51 upbm affinity estimate (log intensity, higher = more binding, comparable within an allelic series)"
same,binding signal,VENTX [2],"9.59 upbm affinity estimate (log intensity, higher = more binding, comparable within an allelic series)"
same,binding signal,VENTX [4],"9.49 upbm affinity estimate (log intensity, higher = more binding, comparable within an allelic series)"
GAGTTCCC,binding signal,VENTX [1],"8.1 upbm affinity estimate (log intensity, higher = more binding, comparable within an allelic series)"
same,binding signal,VENTX [2],"8.23 upbm affinity estimate (log intensity, higher = more binding, comparable within an allelic series)"
same,binding signal,HOXC10 [6],"9.93 upbm affinity estimate (log intensity, higher = more binding, comparable within an allelic series)"
same,binding signal,VENTX [4],"8.22 upbm affinity estimate (log intensity, higher = more binding, comparable within an allelic series)"
same,binding signal,HOXC10 [9],"10 upbm affinity estimate (log intensity, higher = more binding, comparable within an allelic series)"
CGGCCCCC,binding signal,VENTX [1],"8.06 upbm affinity estimate (log intensity, higher = more binding, comparable within an allelic series)"
same,binding signal,VENTX [2],"8.05 upbm affinity estimate (log intensity, higher = more binding, comparable within an allelic series)"
same,binding signal,HOXA7 [20],"8.26 upbm affinity estimate (log intensity, higher = more binding, comparable within an allelic series)"
same,binding signal,VENTX [4],"8.12 upbm affinity estimate (log intensity, higher = more binding, comparable within an allelic series)"
same,binding signal,HOXA2 [7],"7.13 upbm affinity estimate (log intensity, higher = more binding, comparable within an allelic series)"
same,binding signal,ALX1 [12],"6.51 upbm affinity estimate (log intensity, higher = more binding, comparable within an allelic series)"
same,binding signal,ALX3 [13],"7.78 upbm affinity estimate (log intensity, higher = more binding, comparable within an allelic series)"
same,binding signal,PITX2,"7.78 upbm affinity estimate (log intensity, higher = more binding, comparable within an allelic series)"
same,binding signal,HOXA2 [8],"9.86 upbm affinity estimate (log intensity, higher = more binding, comparable within an allelic series)"
same,binding signal,ALX1 [14],"6.5 upbm affinity estimate (log intensity, higher = more binding, comparable within an allelic series)"
same,binding signal,ALX3 [15],"7.73 upbm affinity estimate (log intensity, higher = more binding, comparable within an allelic series)"
same,binding signal,ALX3 [16],"7.68 upbm affinity estimate (log intensity, higher = more binding, comparable within an allelic series)"
same,binding signal,ALX3 [17],"7.67 upbm affinity estimate (log intensity, higher = more binding, comparable within an allelic series)"
same,binding signal,HOXA2 [10],"10.3 upbm affinity estimate (log intensity, higher = more binding, comparable within an allelic series)"
same,binding signal,HOXA7 [24],"8.35 upbm affinity estimate (log intensity, higher = more binding, comparable within an allelic series)"
same,binding signal,NKX3-2 [25],"10.4 upbm affinity estimate (log intensity, higher = more binding, comparable within an allelic series)"
same,binding signal,ALX1 [18],"6.49 upbm affinity estimate (log intensity, higher = more binding, comparable within an allelic series)"
same,binding signal,ALX3 [19],"7.76 upbm affinity estimate (log intensity, higher = more binding, comparable within an allelic series)"
same,binding signal,HOXA2 [11],"7.15 upbm affinity estimate (log intensity, higher = more binding, comparable within an allelic series)"
same,binding signal,NKX3-2 [26],"10.4 upbm affinity estimate (log intensity, higher = more binding, comparable within an allelic series)"
